Source: PubChem BioAssay (NCI)
The panel holds about 83,000 compounds, 20% with a hit somewhere; the sample as a whole holds those more often.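 48-hour exposure, single concentration, 96-well plates; percent growth endpoint where 0 means no net growth. Active: below 10.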 Calls of active or inactive are those of the source.

What was measured:
Test in all cases: NCI-60 one-dose screen, 48 h (100 = growth as untreated, 0 = no growth, -100 = all killed)
Details in all cases: 10 µM unless noted
SK-MEL-2 melanoma = tested on: SK-MEL-2 melanoma
EKVX NSCLC = tested on: EKVX NSCLC
SN12C renal = tested on: SN12C renal
UO-31 renal = tested on: UO-31 renal
TK-10 renal = tested on: TK-10 renal
ACHN renal = tested on: ACHN renal
CAKI-1 renal = tested on: CAKI-1 renal
A498 renal = tested on: A498 renal
CCRF-CEM leukemia = tested on: CCRF-CEM leukemia
MOLT-4 leukemia = tested on: MOLT-4 leukemia

Measured: growth

COc1cc(CNC(=O)C[C@H](C)CCC=C(C)C)ccc1OCc1cn(-c2cccc(C(F)(F)F)c2)nn1
inactive: SK-MEL-2 melanoma 111% | EKVX NSCLC 92.1% | SN12C renal 27.1% | UO-31 renal 75.7% | TK-10 renal 102% | ACHN renal 77.6% | CAKI-1 renal 73.6% | A498 renal 91% | CCRF-CEM leukemia 97.1% | MOLT-4 leukemia 84.8%

C/C(=N/O)c1ccc(NC(=O)CSc2nnc(-c3ccc4nc(-c5ccc(Cl)cc5)[nH]c4c3)o2)cc1
inactive: SK-MEL-2 melanoma 65.1% | EKVX NSCLC 99.8% | SN12C renal 28.8% | UO-31 renal 87.7% | TK-10 renal 121% | ACHN renal 77.3% | CAKI-1 renal 97% | A498 renal 158% | CCRF-CEM leukemia 32.5% | MOLT-4 leukemia 19.6%

COc1ccc2[nH]c(=O)c(CSc3ccccc3Nc3nccc(-c4ccc(Cl)cc4)n3)cc2c1
inactive: SK-MEL-2 melanoma 57.9% | EKVX NSCLC 60% | UO-31 renal 45.8% | TK-10 renal 90.3% | ACHN renal 31% | A498 renal 85.8% | CCRF-CEM leukemia 28.4%
active: SN12C renal -2.68% | CAKI-1 renal -1.64% | MOLT-4 leukemia -2.12%

COc1cc(/C=C/C(=O)c2cnn(-c3cc(=O)[nH]c4ccc(Br)cc34)c2C)cc(OC)c1OC
active: SK-MEL-2 melanoma -59.6% | EKVX NSCLC -57.8% | SN12C renal -7.58% | UO-31 renal -80.7% | TK-10 renal 1.77% | ACHN renal -34.9% | CAKI-1 renal -4.42% | A498 renal 6.24% | CCRF-CEM leukemia -19.6% | MOLT-4 leukemia -12.3%

CCCn1c(NC(=O)c2cccc(C(N)=O)c2)nc2ccc(CN3CCCCC3)cc21
inactive: SK-MEL-2 melanoma 105% | EKVX NSCLC 103% | SN12C renal 88% | UO-31 renal 65.3% | TK-10 renal 99.3% | ACHN renal 60.3% | CAKI-1 renal 50.2% | A498 renal 159% | CCRF-CEM leukemia 96.4% | MOLT-4 leukemia 98.9%

CN1CCN(CCS(=O)(=O)Nc2cc(-c3ccc4ncnc(Nc5ccc(F)c(Cl)c5)c4c3)cnc2Cl)CC1
inactive: SN12C renal 27.7% | UO-31 renal 18.2% | ACHN renal 23.2%
active: SK-MEL-2 melanoma -52.2% | EKVX NSCLC -22.2% | TK-10 renal 1.24% | CAKI-1 renal 6.32% | A498 renal -30.9% | CCRF-CEM leukemia 8.02% | MOLT-4 leukemia -49.7%

Cn1cc(-c2cc(N)n3nc(-c4c[nH]c5ccc(F)cc45)cc3n2)c2cccnc21
inactive: SK-MEL-2 melanoma 86.8%
active: EKVX NSCLC -64.9% | SN12C renal -80.6% | UO-31 renal -75.8% | TK-10 renal -68.7% | ACHN renal -93.8% | CAKI-1 renal -70.7% | A498 renal -74.8% | CCRF-CEM leukemia -34.6% | MOLT-4 leukemia -30.1%

N#CCc1nnc(NC(=O)c2ccc(-n3c(=O)[nH]c4ccccc4c3=O)cc2)s1
inactive: SK-MEL-2 melanoma 97.7% | EKVX NSCLC 94.8% | SN12C renal 95.4% | UO-31 renal 66.7% | TK-10 renal 104% | ACHN renal 92.1% | CAKI-1 renal 86.3% | A498 renal 96.2% | CCRF-CEM leukemia 101% | MOLT-4 leukemia 103%

C=CCSc1nnc(-c2ccc(-c3nc4ccc(Cl)cc4[nH]3)cc2)o1
inactive: SK-MEL-2 melanoma 38.7% | EKVX NSCLC 60.8% | SN12C renal 63.1% | UO-31 renal 78.4% | TK-10 renal 90.3% | ACHN renal 78.8% | CAKI-1 renal 49.2% | A498 renal 106% | CCRF-CEM leukemia 37.1% | MOLT-4 leukemia 48.9%

CCCn1c(NC(=O)c2cccc(C(N)=O)c2)nc2cc(CN3CCCCC3)ccc21
inactive: SK-MEL-2 melanoma 115% | EKVX NSCLC 100% | SN12C renal 89% | UO-31 renal 67.5% | TK-10 renal 92.6% | ACHN renal 77.8% | CAKI-1 renal 53.3% | A498 renal 170% | CCRF-CEM leukemia 94.7% | MOLT-4 leukemia 94.8%

Cn1ncc2c(N)nc(Oc3ccccc3-c3ccccc3)nc21
active: SK-MEL-2 melanoma -4.9% | MOLT-4 leukemia 8.1%
inactive: EKVX NSCLC 41.6% | SN12C renal 43.3% | UO-31 renal 48.1% | TK-10 renal 65.1% | ACHN renal 51.6% | CAKI-1 renal 29% | A498 renal 105% | CCRF-CEM leukemia 25.5%

Clc1ccc(-c2nc3c4c(-c5ccccc5)c(-c5ccccc5)n(Cc5ccccc5)c4ncn3n2)cc1
inactive: TK-10 renal 24.1%
active: SK-MEL-2 melanoma -10.4% | EKVX NSCLC 2.2% | SN12C renal 0.356% | UO-31 renal 1.71% | ACHN renal -4.9% | CAKI-1 renal -20.1% | A498 renal -17.4% | CCRF-CEM leukemia -2.09% | MOLT-4 leukemia -5.99%

COc1cc(CNC(=O)C[C@H](C)CCC=C(C)C)ccc1OCc1cn(-c2ccccc2F)nn1
inactive: SK-MEL-2 melanoma 78.6% | EKVX NSCLC 78.3% | SN12C renal 76.1% | UO-31 renal 71.9% | TK-10 renal 95.8% | ACHN renal 65.3% | CAKI-1 renal 55.1% | A498 renal 103% | CCRF-CEM leukemia 97.3% | MOLT-4 leukemia 74.8%

COc1cc(/C=N/NC(=O)c2ccc(OCc3nc4ccc(Cl)cc4[nH]3)cc2)cc(OC)c1OC
inactive: SK-MEL-2 melanoma 74.5% | EKVX NSCLC 33.3% | SN12C renal 48.7% | UO-31 renal 45.5% | TK-10 renal 74.9% | ACHN renal 39.1% | CAKI-1 renal 40.5% | A498 renal 121% | MOLT-4 leukemia 12.1%
active: CCRF-CEM leukemia 3.83%

NCCCCn1c(SCCc2c[nH]c3ccccc23)nnc1-c1ccc2ccccc2n1
inactive: UO-31 renal 26.4% | A498 renal 98.5%
active: SK-MEL-2 melanoma -73.5% | EKVX NSCLC -0.327% | SN12C renal -14.8% | TK-10 renal -7.11% | ACHN renal -55.1% | CAKI-1 renal -9.25% | CCRF-CEM leukemia -23.3% | MOLT-4 leukemia -35.4%

O=C(Nc1ccc(-c2ccc3c(c2)NC(=O)/C3=C\c2ccc[nH]2)cc1)Nc1ccc(Cl)c(Cl)c1
inactive: SK-MEL-2 melanoma 88.9% | EKVX NSCLC 46.5% | SN12C renal 68.7% | UO-31 renal 54.9% | TK-10 renal 77.6% | ACHN renal 53.7% | CAKI-1 renal 39.1% | A498 renal 101% | CCRF-CEM leukemia 33.1% | MOLT-4 leukemia 33.5%

Clc1ccc(Nc2nnc(-c3c[nH]c4ccccc34)o2)cc1
active: MOLT-4 leukemia 9.41%
inactive: SK-MEL-2 melanoma 95.8% | EKVX NSCLC 55.3% | SN12C renal 53.6% | UO-31 renal 49.7% | TK-10 renal 121% | ACHN renal 74.4% | CAKI-1 renal 50.8% | A498 renal 120% | CCRF-CEM leukemia 10.9%

CCN1C(=O)N(CC)C2NNC(Sc3c(C(=O)O)c4ccccc4n(CC(C)C)c3=O)=NC21 (stereo not given)
active: CCRF-CEM leukemia 7.54% | MOLT-4 leukemia 6.5%
inactive: SK-MEL-2 melanoma 18.5% | EKVX NSCLC 38.5% | SN12C renal 24.3% | UO-31 renal 39.5% | TK-10 renal 52.7% | ACHN renal 28.7% | CAKI-1 renal 46.1% | A498 renal 133%

O=C1c2cccc3c(N4CCN(Cc5ccccc5)CC4)ccc(c23)C(=O)N1c1cccc(-c2nn(-c3ccccc3)cc2-c2nc3ccccc3s2)c1
inactive: SK-MEL-2 melanoma 111% | EKVX NSCLC 98.6% | SN12C renal 101% | UO-31 renal 68.8% | TK-10 renal 120% | ACHN renal 93.1% | CAKI-1 renal 86.1% | A498 renal 125% | CCRF-CEM leukemia 105% | MOLT-4 leukemia 113%

COc1ccc(NC(=O)Nc2nc3ccc([N+](=O)[O-])cc3s2)cc1
inactive: SK-MEL-2 melanoma 33.4% | TK-10 renal 29.7% | ACHN renal 10.8% | CAKI-1 renal 13.9% | A498 renal 21.8% | CCRF-CEM leukemia 11.2%
active: EKVX NSCLC 9.23% | SN12C renal 9.66% | UO-31 renal -5.06% | MOLT-4 leukemia 8.05%

NNc1ncnc2sc3c(c12)CCN(Cc1ccccc1)C3
inactive: SK-MEL-2 melanoma 82% | EKVX NSCLC 36% | SN12C renal 57% | UO-31 renal 51.7% | TK-10 renal 93.5% | ACHN renal 57.4% | CAKI-1 renal 56.4% | A498 renal 93.7% | CCRF-CEM leukemia 15.8% | MOLT-4 leukemia 19.7%

CS(=O)(=O)Nc1cncc(-c2ccc3ncnc(NCc4ccccc4)c3c2)c1
inactive: EKVX NSCLC 55.2% | SN12C renal 34.8% | UO-31 renal 52.7% | TK-10 renal 63% | ACHN renal 77.5% | CAKI-1 renal 60.7% | A498 renal 63.8% | CCRF-CEM leukemia 17%
active: SK-MEL-2 melanoma -8.92% | MOLT-4 leukemia -26%

COC(=O)c1cc(C(C)=O)n2c3ccccc3c3ccccc3c12
inactive: SK-MEL-2 melanoma 99.2% | EKVX NSCLC 69.5% | SN12C renal 75.6% | UO-31 renal 38% | TK-10 renal 74.3% | ACHN renal 36.4% | CAKI-1 renal 44.5% | A498 renal 121% | CCRF-CEM leukemia 85.2% | MOLT-4 leukemia 73.3%

Cc1ccc(O)cc1Nc1nc(SCCN2CCOCC2)nc2c1cnn2CC(Cl)c1ccc(Br)cc1 (stereo not given)
inactive: EKVX NSCLC 21% | SN12C renal 20% | TK-10 renal 17.8% | A498 renal 29.3%
active: SK-MEL-2 melanoma -35.9% | UO-31 renal 6.07% | ACHN renal 1.87% | CAKI-1 renal -31.5% | CCRF-CEM leukemia 5.71% | MOLT-4 leukemia -24.6%

O=C(Nc1ccc(Br)cc1)Nc1ccc(-c2ccc3c(c2)NC(=O)/C3=C\c2ccc[nH]2)cc1
inactive: SK-MEL-2 melanoma 36.7% | EKVX NSCLC 42.3% | SN12C renal 52.5% | UO-31 renal 20.6% | TK-10 renal 52.3% | ACHN renal 30% | CAKI-1 renal 31.1% | A498 renal 105% | CCRF-CEM leukemia 25.3% | MOLT-4 leukemia 35.6%

COc1cc(C=O)ccc1OC(=O)c1cc(-c2ccc(C)cc2)n(-c2ccc(S(C)(=O)=O)cc2)n1
inactive: SK-MEL-2 melanoma 108% | EKVX NSCLC 98.8% | SN12C renal 99.2% | UO-31 renal 85.6% | TK-10 renal 126% | ACHN renal 104% | CAKI-1 renal 93.5% | A498 renal 143% | CCRF-CEM leukemia 96.9% | MOLT-4 leukemia 91.4%
